Measurements: the supplement of paper PMC9694430

What follows are molecules tested on LOC_OS01G01410-cb001 (assay: thermal shift delta Tm vs DMSO control; higher = stronger stabilization (binding)). Settings: 12.5 µM; protein concentration 2 µM.
In short: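 Compounds dissolved in DMSO were added to purified rice kinase domain constructs, which had been expressed in E. coli, for differential scanning fluorimetry. Each well held 19.5 μl of 2 μM kinase in 100 mM potassium phosphate pH 7.5, 150 mM NaCl, 10% glycerol and 5 × SYPRO Orange. Fluorescence was followed from 25°C to 95°C at a rate of 0.05°C/s. Shifts in Boltzmann-fitted melting temperature are triplicate means relative to DMSO-only protein.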

Q: `CCn1c(=O)c(-c2ccc(-c3cncs3)cc2Cl)cc2cnc(Nc3ccc(N4CCN(C)CC4)cc3)nc21` was tested. Which “thermal shift delta Tm” value did it give?
A: Its value is 0.16 °C.

Q: With `Cc1ccc(CNc2ncnc3ccc(-c4ccc(CO)o4)cc23)o1` as the molecule, how does the “thermal shift delta Tm” value read?
A: The value was 0.69 °C.

Q: With `COc1ccc(C(=O)Nc2sc3c(c2C(N)=O)CCCC3)cc1OC` as the molecule, how does the “thermal shift delta Tm” value read?
A: Its value is 0.61 °C.

Q: How did the “thermal shift delta Tm” value turn out when `COc1cc2c(Oc3ccc4[nH]c(C)cc4c3F)ncnc2cc1OCCCN1CCCC1` [Cediranib (AZD2171)] was run?
A: Its value is 0.9 °C.

Q: For `CNC(=O)c1cccc(-c2ccc3c(N4CCOC[C@@H]4C)nc(N4CCOC[C@@H]4C)nc3n2)c1` [Vistusertib (AZD2014)], which “thermal shift delta Tm” value is on record?
A: Its value is 0.53 °C.

Q: How did the “thermal shift delta Tm” value turn out when `Cc1ccc(C(=O)Nc2ccc(CN3CCN(C)CC3)c(C(F)(F)F)c2)cc1C#Cc1cnc2[nH]ncc2c1` [GZD824 Dimesylate] was run?
A: Its value is 4.32 °C.

Q: For `Cc1ccccc1-n1c(Cn2nc(-c3cccc(O)c3)c3c(N)ncnc32)nc2cccc(C)c2c1=O`, which “thermal shift delta Tm” value is on record?
A: The value was 0.31 °C.

Q: For `Cc1nc(Nc2cnn(C3CCNCC3)c2)nc2c1N(C)C(=O)c1cc3ccccc3cc1N2C`, which “thermal shift delta Tm” value is on record?
A: Its value is 0.36 °C.

Q: How did the “thermal shift delta Tm” value turn out when `O=C1NCCc2[nH]c(-c3ccncc3)cc21` was run?
A: The value was 0.69 °C.

Q: How did the “thermal shift delta Tm” value turn out when `Cc1nc2c(-c3cnc(N)nc3)nc(N3CCOCC3)nc2n1C(C)C` was run?
A: The value was 0.02 °C.

Q: For `O=C(Nc1nc2cccc(-c3ccc(CN4CCS(=O)(=O)CC4)cc3)n2n1)C1CC1` [Filgotinib (GLPG0634)], which “thermal shift delta Tm” value is on record?
A: Its value is 0.4 °C.

Q: With `Fc1ccc2[nH]ccc2c1-c1nc(N2CCOCC2)c2sc(CN3CCN(CC4CC4)CC3)cc2n1` as the molecule, how does the “thermal shift delta Tm” value read?
A: The value was 0.26 °C.

Q: With `CCOC(=O)c1cnc2ccc(-c3cncc(NS(=O)(=O)c4ccccc4)c3)cn12` as the molecule, how does the “thermal shift delta Tm” value read?
A: The value was 1.19 °C.

Q: How did the “thermal shift delta Tm” value turn out when `CCOc1cn(-c2ccc(F)cc2C)nc1C(=O)Nc1ccc(Oc2ccnc3cc(OC)c(OC)cc23)c(F)c1` was run?
A: Its value is 0.08 °C.
